Test systems include NCI-H23 lung; NCI-H460 lung; 786-0 renal; DU-145 prostate; MDA-MB-231 breast; SF-268 CNS; M14 melanoma; SNB-75 CNS; PC-3 prostate; SK-MEL-28 melanoma; ACHN renal; OVCAR-3 ovarian; NCI/ADR-RES ovarian; SW-620 colon; MCF7 breast; HCT-116 colon; KM12 colon; UACC-62 melanoma; SF-539 CNS; OVCAR-5 ovarian.
Common to all, as to test: NCI-60 one-dose screen, 48 h (100 = growth as untreated, 0 = no growth, -100 = all killed)
What all share (conditions): 10 µM unless noted

About 83,000 compounds went through this panel and 20% of them were active in at least one assay; those are over-represented in the sample as a whole.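 Values shown are percent growth following 48 h exposure of cells in 96-well plates to a single concentration of compound; below 10 was considered active.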 Values without a mark were called inactive. The source made the active and inactive calls.

As for `NCCc1cc(O)c(O)cc1O`, the growth in the assay with NCI-H23 lung was 100%; in the assay with NCI-H460 lung, 112%; in the assay on 786-0 renal, 99.9%; in the assay on DU-145 prostate it was 112%; in the assay on MDA-MB-231 breast, 94.4%; with SF-268 CNS, 104%. Besides, the growth in the assay with M14 melanoma is 99.6%; in the assay on SNB-75 CNS, 95.9%; in the assay on PC-3 prostate it was 82.3%; in the assay with SK-MEL-28 melanoma it was 114%; with ACHN renal, 87.4%; with OVCAR-3 ovarian, 111%. The growth is 101% with NCI/ADR-RES ovarian; 109% in the assay on SW-620 colon; 105% in the assay with MCF7 breast; 95.3% in the assay on HCT-116 colon; 96.8% in the assay on KM12 colon.
Take `CC1(CF)NC(=O)NC1=O` (stereo unspecified): the growth in the assay with NCI-H23 lung is 103%; in the assay on NCI-H460 lung it was 112%; with 786-0 renal, 97.6%; in the assay on DU-145 prostate it was 116%; in the assay on MDA-MB-231 breast, 99.1%; with SF-268 CNS it was 104%. Moreover, the growth was 104% with M14 melanoma; 89.9% with SNB-75 CNS; 101% in the assay on PC-3 prostate; 96.8% in the assay with UACC-62 melanoma; 111% in the assay with SK-MEL-28 melanoma; 115% in the assay on OVCAR-3 ovarian. The growth in the assay on NCI/ADR-RES ovarian was 107%; in the assay on SW-620 colon it was 106%; with MCF7 breast, 92.7%; with HCT-116 colon, 103%; with KM12 colon, 106%.
For `COc1cc(C2CC(=O)Nc3nc(N)[se]c32)cc(OC)c1OC` (stereo unspecified), the growth in the assay with NCI-H23 lung is 102%; in the assay with NCI-H460 lung, 25.1%; in the assay on 786-0 renal it was 114%; in the assay with DU-145 prostate, 101%; with MDA-MB-231 breast, 101%; with SF-268 CNS, 101%. Further, the growth was 101% with SF-539 CNS; 115% with M14 melanoma; 98.9% in the assay on SNB-75 CNS; 71.2% with PC-3 prostate; 117% in the assay with UACC-62 melanoma; 111% in the assay with SK-MEL-28 melanoma. Moreover, the growth in the assay on ACHN renal was 103%; in the assay on OVCAR-5 ovarian, 93.4%; in the assay with OVCAR-3 ovarian, 101%; in the assay on NCI/ADR-RES ovarian, 107%; in the assay with SW-620 colon, 109%; in the assay on MCF7 breast it was 98.6%. Besides, the results for the growth in the assay on HCT-116 colon and with KM12 colon were 74.9% and 56.7%, respectively.
Regarding `COc1ccc2c(c1)NC1=C(C(=O)OC1)C2c1cc(OC)c(OC)c(OC)c1` (stereo unspecified), the growth in the assay with NCI-H23 lung is 16.2%; in the assay on NCI-H460 lung it was 4.55% (active); in the assay with 786-0 renal it was 18.8%; in the assay on DU-145 prostate it was -24.7% (active); in the assay with MDA-MB-231 breast, 6.08% (active); in the assay with SF-268 CNS, 22.6%. Further, the growth with SF-539 CNS was -4.41% (active); in the assay on M14 melanoma, 6.44% (active); in the assay on SNB-75 CNS it was 45.7%; in the assay with PC-3 prostate, 20.6%; in the assay on UACC-62 melanoma it was 44.7%; with SK-MEL-28 melanoma, 66.2%. The growth is 31.1% in the assay on ACHN renal; 36.1% in the assay with OVCAR-5 ovarian; -41.9% (active) with OVCAR-3 ovarian; -34.5% (active) with NCI/ADR-RES ovarian; 17.9% in the assay on SW-620 colon; 9.07% (active) with MCF7 breast. In addition, the growth is 5.07% (active) in the assay on HCT-116 colon and -4.06% (active) in the assay on KM12 colon.
As to `CCCC(C)(C)c1ccc2c(c1)OC(C)(C)[C@@H]1CC=C(C)C[C@@H]21`, the growth in the assay with NCI-H23 lung was 96.1%; in the assay with NCI-H460 lung, 106%; in the assay on 786-0 renal, 98.8%; in the assay on DU-145 prostate it was 108%; in the assay on MDA-MB-231 breast it was 108%; in the assay with SF-268 CNS, 93%. The growth in the assay with SF-539 CNS was 104%; with M14 melanoma it was 99.7%; in the assay on SNB-75 CNS, 88.2%; in the assay with PC-3 prostate, 84.3%; in the assay with UACC-62 melanoma, 98%; in the assay on SK-MEL-28 melanoma it was 112%. Besides, the growth was 105% in the assay with ACHN renal; 107% with OVCAR-5 ovarian; 102% in the assay on OVCAR-3 ovarian; 98.9% with NCI/ADR-RES ovarian; 97.3% in the assay on SW-620 colon; 93.9% in the assay with MCF7 breast. Moreover, the figures for the growth with HCT-116 colon and in the assay on KM12 colon were 87.6% and 103%, respectively.
Turning to `O=C(CCF)c1ccc(O)cc1`, the growth was 94% with NCI-H23 lung; 103% with 786-0 renal; 105% with DU-145 prostate; 113% in the assay with MDA-MB-231 breast; 103% with SF-539 CNS; 106% in the assay on M14 melanoma. For the same molecule, the growth is 96.9% in the assay with SNB-75 CNS; 98% in the assay with PC-3 prostate; 106% with UACC-62 melanoma; 113% in the assay on SK-MEL-28 melanoma; 106% in the assay with ACHN renal; 96.7% in the assay with OVCAR-5 ovarian. The growth was 109% in the assay on OVCAR-3 ovarian; 105% in the assay with NCI/ADR-RES ovarian; 101% in the assay on MCF7 breast; 103% in the assay with HCT-116 colon; 106% in the assay with KM12 colon.
For the molecule `CNC(=O)Oc1cc(C(C)C)ccc1Sc1ccc(C(C)C)cc1OC(=O)NC`, the growth was 76.4% in the assay with NCI-H23 lung; 34.9% in the assay with NCI-H460 lung; 105% with 786-0 renal; 72.8% in the assay on DU-145 prostate; 58.4% in the assay on MDA-MB-231 breast; 60.2% in the assay on SF-268 CNS. Also, the growth was 56.8% with SF-539 CNS; 89.2% in the assay on M14 melanoma; 52.1% in the assay with SNB-75 CNS; 53.7% with PC-3 prostate; 47.2% in the assay on UACC-62 melanoma; 66.3% in the assay on SK-MEL-28 melanoma. Also, the growth in the assay on ACHN renal is 81.6%; with OVCAR-5 ovarian, 95.7%; with OVCAR-3 ovarian, 69.2%; in the assay with NCI/ADR-RES ovarian it was 54.1%; in the assay on SW-620 colon, 43.6%; in the assay with MCF7 breast, 58.8%. Also, the growth in the assay on HCT-116 colon was 66.5%; in the assay with KM12 colon, 57.9%.
For `Nc1nc(N)c(-c2ccc(Cl)c(Cl)c2)c(/C=C/c2ccc(S(=O)(=O)F)cc2)n1`, the growth is 106% with NCI-H23 lung; 77% with NCI-H460 lung; 76.9% with 786-0 renal; 96.7% in the assay with DU-145 prostate; 104% in the assay with MDA-MB-231 breast; 97.4% in the assay with SF-268 CNS. The growth with SF-539 CNS is 80.1%; in the assay with M14 melanoma it was 89.4%; in the assay on SNB-75 CNS, 78.4%; in the assay with PC-3 prostate, 65%; in the assay with UACC-62 melanoma it was 79.1%; in the assay with SK-MEL-28 melanoma, 98.1%. For the same molecule, the growth was 67.8% with ACHN renal; 80.8% in the assay on OVCAR-5 ovarian; 95.4% in the assay with OVCAR-3 ovarian; 105% in the assay with NCI/ADR-RES ovarian; 78.5% in the assay on SW-620 colon; 73.5% in the assay with MCF7 breast. Besides, the growth was 77.7% with HCT-116 colon and 86.8% with KM12 colon.

The values above are taken from PubChem BioAssay (NCI).
